Results from PubChem BioAssay AID2284379 (EPA ToxCast).
Results filed as inconclusive are left out. Active and inactive are the calls of the source. Rule for the calls: active = hit-call score of the fitted dose curve at least 0.9, where 1 is the maximum; inconclusive = response in the unintended direction; inactive = score below 0.9.

Assay: ATG_M_32_EcoTox2: Attagene TRANS-FACTORIAL EcoTox-2 HepG2 Assay for M32 Transcription Factor (Internal Marker)
Protocol: ATG_EcoTox2 is a cell-based, multiplexed assay created by modifying the existing Attagene TRANS-FACTORIAL system to include a panel of nuclear receptors from some or all the following species: human (Homo sapiens), african clawed frog (Xenopus laevis), rainbow trout (Oncorhynchus mykiss), japanese medaka (Oryzias latipes), and zebrafish (Danio rerio). The ECOTOX2-FACTORIAL format uses HepG2, a human liver cell line, with measurements taken at 24 hours after chemical dosing in a 24-well plate. ATG_M_32_EcoTox2 is one of 29 assay components calculated in the ATG_EcoTox2 assay. It is designed to make measurements of mRNA induction, a form of inducible reporter, as detected with fluorescence intensity signals by Reverse transcription polymerase chain reaction (RT-PCR) and Capillary electrophoresis technology.The assay endpoint ATG_M_32_EcoTox2 was analyzed in the positive analysis fitting direction relative to DMSO as the negative control and baseline of activity. Using a type of inducible reporter, measures of mRNA for gain-of-signal activity can be used to understand the background control at the transcription factor-level as they relate to the gene. Furthermore, this assay endpoint can be referred to as a secondary readout, because this assay has produced multiple assay endpoints where this one serves a background control function. To generalize the intended target to other relatable targets, this assay endpoint is annotated to the background measurement intended target family, where the subfamily is internal marker.
Human liver HepG2 cells are transiently transfected with multiple reporter transcription units (MRTUs) in 6-well plates using FuGene 6 reagent (Roche; 3 ml FuGene/1 mg DNA). The MRTU constructs are regulated by a cis-regulating element (promoter). Each RTU expresses a GAL4-UAS that regulates the transcription of a nearby target reporter gene sequence. A major difference between the CIS and TRANS system is that in CIS activities of endogenous TFs are measured, whereas the TRANS assay evaluates changes in activities of exogenous, chimeric NR-Gal4 proteins. […] At the end of 24 hour incubation, total RNA was isolated using TriZol reagent (Invitrogen). The isolated RNA is then reverse-transcribed using oligo(dT) primer and Mo-MLV reverse transcriptase (Invitrogen) with DNAse I (Ambion) treatment for 30 min. The one-tenth of the produced cDNA was amplified by PCR using Taq DNA polymerase (Invitrogen) and two reporter sequence-specific primers. The PCR products were fluorescently labeled by primer extension with 6-arboxyfluorescein (6-FAM) 5'-labeled reporter sequence-specific primer (2 min at 95 C, 20 s at 68 C and 10 min at 72 C) and these products were digested with 5U of HpaI (New England Biolabs) for 2h at 37 C. The fragments were purified using Qiaquick PCR columns (Qiagen), analyzed on an ABI 3130xL genetic analyzer (Applied Biosystems) with peak positions identified by using a set of X-rhodamine (ROX)-labeled MapMarker1000 molecular weight standards (BioVentures). The raw capillary electrophoresis data was processed using Attagraph software (Attagene).

| SMILES | outcome |
| --- | --- |
| Cc1nc(-c2ccc(C(F)(F)F)cc2)sc1C(=O)NCc1ccc(OC(C)(C)C(=O)O)cc1 | inactive |
| CC(c1cc2ccccc2s1)N(O)C(N)=O (stereo unspecified) | inactive |
| C[C@@H]1C[C@H]2[C@@H]3CCC4=CC(=O)C=C[C@]4(C)[C@@]3(F)[C@@H](O)C[C@]2(C)[C@@]1(O)C(=O)COP(=O)(O)O | inactive |
| CN(CCOc1ccc(CC2SC(=O)NC2=O)cc1)c1ccccn1 (stereo unspecified) | inactive |
| CC(C)OC(=O)C(C)(C)Oc1ccc(C(=O)c2ccc(Cl)cc2)cc1 | inactive |
| Cc1c(C)c2c(c(C)c1O)CCC(C)(COc1ccc(CC3SC(=O)NC3=O)cc1)O2 (stereo unspecified) | inactive |
